We go through 40 compounds from PubChem BioAssay (NCI).

Structures are written as SMILES. This is part of a sample that, as a whole, favours compounds with a hit. Of some 83,000 tested, about 20% had one in any assay.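 Values shown are percent growth following 48 h exposure of cells in 96-well plates to a single concentration of compound; below 10 was considered active.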 A number with no mark means an inactive call. Activity calls are given as the source filed them.

The first assay relates to T-47D breast. The assay can be described thus: NCI-60 one-dose screen, 48 h (100 = growth as untreated, 0 = no growth, -100 = all killed). The note with it: 10 µM unless noted.
On to `CC(=C(c1ccc(OCCCN(C)C)cc1)c1ccc(OCCCN(C)C)cc1)c1ccc(Cl)cc1`, for which the growth is 74.9%.

Consider `CCc1cc2c(cc1Cl)nc1c(=O)[nH]c(=O)nc-1n2CCOCC(C)(C)C`, for which the growth was 80.7%.

On to `COc1ccc(/C=N/N=C(/c2ccccc2)c2ccc3nc(-c4ccc(Cl)cc4)[nH]c3c2)cc1`, for which the growth is 63.5%.

Regarding `Cc1[nH]c(C(=O)Nc2ccc(S(=O)(=O)N3CCCCC3)cc2OCCOCCOCCOCCOCCOCCOCCOCCOCCOc2cc(S(=O)(=O)N3CCCCC3)ccc2NC(=O)c2[nH]c(C)c3c2CCCCC3=O)c2c1C(=O)CCCC2`, the growth was 7.19% (active).

For the compound `Cc1csc(/N=C(N)/N=C(\N)c2cccc(C#N)c2)n1`, the growth is 79.7%.

For the compound `CC1(C)CC[C@]23CC[C@]4(C)[C@H](CC[C@@H]5[C@@]6(C)CC[C@H](NCO)C(C)(C)[C@@H]6CC[C@]54C)[C@H]2[C@H]1OC3`, the growth is 44.2%.

Consider `NC1CC2(CCN(c3cnc(C(=O)Nc4cc(F)cc5cccnc45)cn3)CC2)C1`, for which the growth was 64.5%.

Consider `COc1ccc(-c2cc(-c3ccc(N4CCOCC4)cc3)n3c(n2)nc2ccccc23)cc1OC`, for which the growth is 81%.

For `CN1CCC[C@]2(C)[C@H]3CC[C@@H]4[C@@H]5[C@H]6OC[C@@]5(CCC6(C)C)CC[C@@]4(C)[C@]3(C)CC[C@H]2C1(C)C`, the growth was 54.9%.

The test system of the next assay is BT-549 breast. The description is as above. The note with it: 10 µM unless noted.
For `c1ccc(-c2cn3c(-c4c[nH]c5ccccc45)csc3n2)cc1`, the growth was 41.4%.

`O=C(/C=C/c1ccccc1Cl)Nc1ncc(Cc2cc(Cl)ccc2Cl)s1`: the growth is 32.5%.

As for `O=C(CCCCCCNC(=O)c1csc(Br)n1)NO`, the growth was 88.4%.

With `CCOC(=O)c1cnc2c(-c3ccc(Cl)c(Cl)c3)cnn2c1`, the growth is 26.5%.

Take `Cc1csc(/N=C(N)/N=C(\N)c2cccc(Br)c2)n1`: the growth is 92.6%.

Regarding `CN1CCN(c2ccc(Nc3nc(NCCNC(=O)c4ccccc4)c4sccc4n3)cc2)CC1`, the growth is 58.8%.

As for `C#Cc1cc(OC)c(C(=O)Nc2ccc(F)cc2C(=O)Nc2cccc(S(=O)(=O)C(F)(F)F)c2)cn1`, the growth is 1.8% (active).

Turning to `CCCN1C=C/C(=C\C(=O)n2ccc3ccccc32)c2ccccc21`, the growth is 103%.

For the compound `CNC(=O)c1cc(-n2ccc3cc(NC(=O)Nc4ccc(N5CCN(C)CC5)c(C(F)(F)F)c4)ccc32)ccn1`, the growth is 95.1%.

With `Fc1cc(F)cc(NNC(=S)c2ccccc2)c1`, the growth is 17.8%.

Regarding `CCCCCCCCCCCC(=O)NC(C)(C)C(=O)N1CCCC1C(=O)NC(C)(C)C(=O)NC(C)(C)C(=O)N1CCCC1C(=O)NC(C)(C)C(=O)NC(C)(C)C(=O)N1CCCC1C(=O)NC(C)C(=O)NCCC(=O)NC(C)C(=O)NC(C)(C)C(=O)NC(C)(C)C(=O)NC(C)(C)C(=O)NCCC(=O)NC(C)(C)C(=O)NC(C)(C)C(=O)NC(C)(C)C(=O)NC(C)C(=O)NCCC(=O)O` (centres undefined), the growth is -97.1% (active).

`CC[C@]12C=CCN3CC[C@@]4(c5ccc(OC)cc5N(C)[C@H]4[C@@](O)(C(=O)OC)[C@@H]1OC(=O)CCN1CCc4ccccc4C1)[C@@H]32`: the growth is 93.2%.

As to `O=C(CCCCCCNC(=O)C(O)(O)C(F)(F)F)Nc1ccc(-c2ccccc2)cc1`, the growth was 14.8%.

With `Brc1cccc(-c2cc(-c3cnc4c(c3)OCCO4)n[nH]2)c1`, the growth is 67.3%.

In the case of `CS(=O)(=O)c1ccc(/C(=N/N=C(N)N)c2ccc(Cl)cc2)cc1`, the growth was 85%.

For the compound `CCN1CCN(c2ccc(NC(=O)Nc3ccc4c(ccn4-c4ccnc(C(=O)NC)c4)c3)cc2C(F)(F)F)CC1`, the growth was 73.6%.

For the compound `Cc1ccc2c(n1)C(=O)C(Cl)=C(Nc1ccc(C#N)cc1)C2=O`, the growth is 120%.

For the compound `NS(=O)(=O)c1ccc(Nc2nc(Nc3ccccc3)nc(N3N=C(c4ccc(Cl)cc4)CC3c3ccc(Cl)cc3)n2)cc1` (centres undefined), the growth was 73.2%.

Consider `COC(=O)c1cccc(NC2=C(Cl)C(=O)c3nc(C)ccc3C2=O)c1`, for which the growth was 125%.

For the compound `C#CCN(C)CCCOc1ccc(NCc2ccc(/C=C/C(=O)NO)cc2)cc1Cl`, the growth was 18.8%.

As to `Cc1nc(N)sc1-c1csc(Nc2ccc(C(F)(F)F)cc2)n1`, the growth was -12% (active).

For the compound `COc1ccc(-c2nc(C#N)c(N3CCC(S(=O)(=O)N4CCOCC4)CC3)o2)cc1`, the growth was 108%.

For `O=C(CCCCCCN1CC(=O)N2[C@@H](c3ccc(Cl)s3)c3[nH]c4ccccc4c3C[C@H]2C1=O)NO`, the growth is 85.7%.

Consider `C#C[C@]1(O)CC[C@H]2[C@@H]3CC=C4c5sc(N(C)c6ccccc6)nc5CC[C@]4(C)[C@H]3CC[C@@]21C`, for which the growth was 74.6%.

Regarding `COc1ccc(/C=N/NC(=O)c2c(N)nn(C)c2Nc2ccccc2)cc1Oc1ccccc1`, the growth is 94.1%.

Consider `CCOC(=O)c1cccc(NC2=C(Cl)C(=O)C(C)=C(C)C2=O)c1`, for which the growth was 131%.

On to `Cc1ccc(NC(=O)Nc2nc3ccc([N+](=O)[O-])cc3s2)cc1`, for which the growth was -9.82% (active).

Consider `Oc1[nH]c2ccc(Cl)cc2c1N=Nc1nc(N=Nc2c(O)[nH]c3ccc(Cl)cc23)nc(N2CCOCC2)n1`, for which the growth was -6.36% (active).

For `C[C@H](Nc1ncnc2ccc(-c3cnc(Cl)c(NS(C)(=O)=O)c3)cc12)c1ccccc1`, the growth is -61.5% (active).

On to `Brc1ccc(-c2cc(-c3ccc4c(c3)OCCO4)n[nH]2)s1`, for which the growth was 62%.

On to `C/C=C/CC(C)C(O)[C@H](NC(=O)[C@@H]1CCCN1C(=O)[C@](C)(CC)NC(=O)CCCCCCCCC)C(=O)N[C@@](C)(CC)C(=O)N[C@@H](CCC(N)=O)C(=O)N[C@H](CCC(N)=O)C(=O)NC(C)(C)C(=O)NC(C)(C)C(=O)N[C@@H](CCC(N)=O)C(=O)N[C@H](CC(C)C)C(=O)N[C@H](CO)CC(C)C` (some centres undefined), for which the growth was -72.4% (active).

On to `CC(=C(c1ccc(OCCCN(C)C)cc1)c1ccc(OCCCN(C)C)cc1)c1ccc(Cl)cc1`, for which the growth was 109%.

Regarding `CCc1cc2c(cc1Cl)nc1c(=O)[nH]c(=O)nc-1n2CCOCC(C)(C)C`, the growth is 95%.

Regarding `COc1ccc(/C=N/N=C(/c2ccccc2)c2ccc3nc(-c4ccc(Cl)cc4)[nH]c3c2)cc1`, the growth is 85.7%.

Regarding `Cc1[nH]c(C(=O)Nc2ccc(S(=O)(=O)N3CCCCC3)cc2OCCOCCOCCOCCOCCOCCOCCOCCOCCOc2cc(S(=O)(=O)N3CCCCC3)ccc2NC(=O)c2[nH]c(C)c3c2CCCCC3=O)c2c1C(=O)CCCC2`, the growth is 2.28% (active).

`Cc1csc(/N=C(N)/N=C(\N)c2cccc(C#N)c2)n1`: the growth was 73.1%.

As to `CC1(C)CC[C@]23CC[C@]4(C)[C@H](CC[C@@H]5[C@@]6(C)CC[C@H](NCO)C(C)(C)[C@@H]6CC[C@]54C)[C@H]2[C@H]1OC3`, the growth was 98.5%.

`NC1CC2(CCN(c3cnc(C(=O)Nc4cc(F)cc5cccnc45)cn3)CC2)C1`: the growth was 84.8%.

In the case of `COc1ccc(-c2cc(-c3ccc(N4CCOCC4)cc3)n3c(n2)nc2ccccc23)cc1OC`, the growth is 82.3%.

As to `CN1CCC[C@]2(C)[C@H]3CC[C@@H]4[C@@H]5[C@H]6OC[C@@]5(CCC6(C)C)CC[C@@]4(C)[C@]3(C)CC[C@H]2C1(C)C`, the growth is 96.8%.
